# HSF-1 act: increases HSF-1 driven luciferase reporter signal; activation, % at 9 µM; NIH3T3-HGL HSF-1 luciferase reporter, MG132, 8 h; 100% = twice DMSO control signal; AID 504408; 1.7% of 300,000 active;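 active = mean replicate activation of at least 50% with a set share of replicates each reaching 50%; inconclusive = only one of those two conditions met; inactive = mean below 50% and too few replicates reaching it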;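 note: 0% = median of the neutral control wells and 100% = twice that signal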
# AHR act: activates the human aryl hydrocarbon receptor; AHR-responsive luciferase reporter cells, luminescence; activation, % at 5 µM; AID 2796; 2.5% of 320,000 active; in the data active = activation above about 47%;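 note: 0% = vehicle wells and 100% = reference agonist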
# Target sequence (P35869 whole entry, looked up): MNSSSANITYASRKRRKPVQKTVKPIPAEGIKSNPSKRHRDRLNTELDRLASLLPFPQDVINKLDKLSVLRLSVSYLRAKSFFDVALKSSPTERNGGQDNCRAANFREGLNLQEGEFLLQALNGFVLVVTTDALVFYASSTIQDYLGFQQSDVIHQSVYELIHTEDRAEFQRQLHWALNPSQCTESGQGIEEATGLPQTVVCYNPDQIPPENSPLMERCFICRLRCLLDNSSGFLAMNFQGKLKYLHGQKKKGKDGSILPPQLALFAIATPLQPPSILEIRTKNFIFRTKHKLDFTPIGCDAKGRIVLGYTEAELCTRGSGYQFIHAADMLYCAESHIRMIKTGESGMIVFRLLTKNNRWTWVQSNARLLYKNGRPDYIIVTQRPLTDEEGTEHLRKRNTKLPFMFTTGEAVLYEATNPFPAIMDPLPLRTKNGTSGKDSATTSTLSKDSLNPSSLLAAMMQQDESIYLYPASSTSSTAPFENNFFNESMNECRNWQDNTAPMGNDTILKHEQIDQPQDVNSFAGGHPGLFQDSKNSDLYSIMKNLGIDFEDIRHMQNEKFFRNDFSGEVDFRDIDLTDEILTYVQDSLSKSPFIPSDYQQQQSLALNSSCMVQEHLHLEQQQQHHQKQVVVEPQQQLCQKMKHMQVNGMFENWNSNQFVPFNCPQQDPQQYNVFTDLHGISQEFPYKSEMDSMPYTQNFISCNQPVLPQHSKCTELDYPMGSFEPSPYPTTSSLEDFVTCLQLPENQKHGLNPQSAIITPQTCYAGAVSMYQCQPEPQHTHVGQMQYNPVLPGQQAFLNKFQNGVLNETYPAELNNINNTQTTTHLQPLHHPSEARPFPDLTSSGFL
# HSF1 inh: HSF1 inhibition | activity change, negative = inhibition, % at 7.5 µM (by protocol) | 0.77% of 300,000 active | NIH3T3-HGL HSE-luciferase, MG132-induced, luminescence 8 h; active compounds read low;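 active = more than half of replicate wells show activity change below -50%, luminescence cut by over half; inconclusive = some wells, but at most half, below -50%; inactive = no replicate well below -50%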;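 note: luciferase reports HSF-1 transcriptional activity via heat shock element; 0% = median of DMSO wells and -100% = zero luminescence signal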
# GAA850 FXN act: activators of GAA850 frataxin (FXN) promoter | HEK293 lucGAA850 FXN promoter luciferase reporter, 24 h; percent of 10 µM SAHA response | activation, % at 6 µM | 0.56% of 360,000 active | AID 540364;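 active = activation above the average of all compounds screened plus 3 SD, cutoff fixed separately per campaign, cut at about 7.5% in these data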;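 note: 0% = DMSO wells and 100% = 10 µM SAHA wells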
# GAA30 FXN cntr: activates GAA30 frataxin promoter, counter-screen for GAA850 activators | AID 588350 | activation, % at 6 µM | 66% of 1,900 active | HEK293 lucGAA30 FXN promoter luciferase, 24 h; DMSO = 0%, 5 µM ipriflavone = 100% | shares compounds with GAA850 FXN act;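 active = mean activation above the mean of solvent-only control wells plus 3 SD, cut at about 22% in these data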;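 note: counterscreen of GAA850 promoter hits where activity marks nonselective or luminescence artifacts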
# FXN GAA850 conf: GAA850 FXN promoter activation confirmation; shares compounds with GAA850 FXN act; 86% of 1,900 active; activation, % at 6 µM; HEK293 lucGAA850 FXN promoter luciferase reporter, 24 h; 100% = activation by SAHA;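 active = mean activation above a set limit taken from the primary screen, cut at about 8% in these data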;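 note: 0% = DMSO wells and 100% = 10 µM SAHA wells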
# * hit, by the source's call; u = inconclusive; x = no result shown. Hits are enriched below; roughly 4.6% of the tested compounds scored in any of these assays.
SMILES,HSF-1 act,AHR act,HSF1 inh,GAA850 FXN act,GAA30 FXN cntr,FXN GAA850 conf
CC(C)(C)c1cc(C(=O)N/N=C/c2ccc(F)cc2)n(-c2ccccc2)n1,7,2,-1,1,x,x
Clc1ccc(-c2cnc3cccnn23)cc1,x,x,x,9.0*,38*,15*
CS(=O)(=O)c1ccc(C(=O)OCC(=O)N2CCOCC2)cc1[N+](=O)[O-],x,x,x,9.7*,83*,39*
Cc1noc(C)c1C(=O)Nc1ccc(N(C)C)cc1,16,14,-3,-2,x,x
O=C(Nc1ccc2c(c1)OCO2)c1c(F)c(F)c(F)c(F)c1F,13,10,4,-1,x,x
OCC1OC(n2cnc3c(NC4CCCC4)ncnc32)C(O)C1O (stereo unspecified),-21,0,-6,12*,39*,20*
Cc1ccc(C(=O)CNc2ccc(Cl)cc2)cc1,36,-5,30,1,x,x
COc1cc(CNc2ccc3[nH]c(=O)[nH]c3c2)ccc1OCc1ccc(C)cc1,13,x,16,9.0*,74*,30*
C[C@H](CO)N1C[C@H](C)[C@H](CN(C)S(=O)(=O)c2cccs2)Oc2ccc(NC(=O)Nc3ccc4c(c3)OCO4)cc2CC1=O,x,1,x,10*,21,11*
Cc1[nH]c2ccccc2c1/C=N/n1cnnc1,-18,20,-5,-1,x,x
CC(O)C(O)C(O)C(O)/C=N/NC(=O)c1ccccc1 (stereo unspecified),28,9,10,7.7*,23*,7
O=C(/C=C/c1ccccc1)CC(=O)c1ccccc1O,14,9,15,8.9*,72*,29*
COc1ccccc1NC(=O)Nc1sccc1-c1nc2ccccc2s1,14,33,12,0,x,x
CC(=O)Nc1ccc2sc(C)nc2c1,42,0,13,3,x,x
Cn1c(-c2ccc(Cl)cc2)cnc1N,x,1,x,-2,x,x
COc1ccc(CCNCC(=O)Nc2ccc(OC(F)F)cc2)cc1,10,2,-3,-1,x,x
CCCCn1c(SCc2ccc(Cl)cc2)nc2c1c(=O)[nH]c(=O)n2C,47,-1,14,8.9*,1,10*
CCOc1ccccc1NC(=S)NCc1ccccc1,2,6,-2,-1,x,x
CC1=CC(=C(C#N)c2nc3ccccc3s2)C=C(C)N1CC1CCCO1 (stereo unspecified),3,25,7,7.8*,39*,32*
CCOC(=O)C[C@H]1c2cc(F)ccc2S(=O)(=O)N1c1cccc(OC)c1,14,7,7,0,x,x
CCCCC(=O)Nc1nc2c(OC)cc([N+](=O)[O-])cc2s1,-2,10,-4,1,x,x
O=[N+]([O-])c1ccccc1Nc1c2ccccc2nc2ccccc12,3,3,2,9.6*,32*,16*
COc1ccc(CNC(=O)/C=C/c2cc3c(cc2Br)OCO3)cc1,-2,13,5,0,x,x
Cc1ccc(/C=C/C(=O)N2CCc3ccccc32)o1,40,12,22,11*,116*,37*
CCc1cc2c(=O)[nH]c(CC(N)=O)nc2s1,1,1,-7,4,x,x
COc1ccc(CCNC(=O)Cc2ccccc2)cc1OC,1,-1,0,2,x,x
CCOC(=O)c1c(S(=O)(=O)N2CCCC2)c(C)n(C)c1C,-13,0,-5,-1,x,x
Clc1ccc(Nc2nc(-c3ccncc3)cs2)cc1,18,23,5,5,x,x
COC(=O)c1ccc(N2C(=O)CC(N3CCN(C(=O)c4ccco4)CC3)C2=O)cc1 (stereo unspecified),14,-2,-6,11*,16,8.2*
CC(C)(C)n1nnnc1C(c1ccc(C(F)(F)F)cc1)N(Cc1ccc(F)cc1)Cc1ccco1 (stereo unspecified),-8,-2,-9,8.7*,16,14*
